# High-throughput results from PubChem.
# A selection: hits, their analogues and other compounds. The true share with any hit is near 7.4%.
# FLuc modulator: counter-screen for miR-21 project: firefly luciferase inhibitors or activators. P08659. purified FLuc, Km substrates, luminescence inhibition. Potency, µM (series often up to 57.5 µM), inactives show top-dose activity change, negative = inhibition, usual class: inhibitors. 6.9% of 360,000 active;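 also: plate controls were vehicle for no effect and reference inhibitor for full effect; nearly all actives have a fitted effect of over 55% in size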
# Target sequence (P08659 whole entry, looked up): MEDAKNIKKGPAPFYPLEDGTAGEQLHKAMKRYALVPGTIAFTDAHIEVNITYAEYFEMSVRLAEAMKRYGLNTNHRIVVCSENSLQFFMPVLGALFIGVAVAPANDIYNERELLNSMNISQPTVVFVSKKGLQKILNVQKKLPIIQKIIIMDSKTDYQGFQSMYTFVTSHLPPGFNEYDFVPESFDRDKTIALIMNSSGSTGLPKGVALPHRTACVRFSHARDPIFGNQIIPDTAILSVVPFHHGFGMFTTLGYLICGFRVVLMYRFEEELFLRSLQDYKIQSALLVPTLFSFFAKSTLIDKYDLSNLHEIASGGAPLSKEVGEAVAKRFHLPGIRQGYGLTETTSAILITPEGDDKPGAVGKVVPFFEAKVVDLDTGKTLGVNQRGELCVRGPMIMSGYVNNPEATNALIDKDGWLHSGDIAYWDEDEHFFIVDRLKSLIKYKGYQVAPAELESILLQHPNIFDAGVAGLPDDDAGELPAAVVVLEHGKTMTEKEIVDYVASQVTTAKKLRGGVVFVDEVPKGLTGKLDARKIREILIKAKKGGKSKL
#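 Purified P. pyralis luciferase (10nM final) with 10uM D-luciferin and 10uM ATP (Km levels) in 50mM Tris acetate pH 7.5, 10mM Mg acetate, 0.01% Tween-20, 0.05% BSA; qHTS 6-point titration, ~60 µM downward; luminescence read.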
# SMN2 splice up: increases expression of the SMN2 splice variant; 2.8% of 210,000 active; Potency, µM (top dose mostly 46.1 µM), inactives show at the highest dose activity change, positive = activation, hits mostly activators; HEK293 SMN2-luciferase splicing reporter, luminescence, 30-36 h; also: % of control where 0% means no effect; nearly all actives have a fitted effect of over 55% in size
#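 HEK293 cells carry an SMN2 […]–luciferase reporter in which exon 7 inclusion puts luciferase in frame. Cells were plated 10-12 h before compound addition, then incubated 30-36 h at 37C. ONE-Glo luminescence was read; sodium butyrate at 4.5 mM final served as control.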
# p53 reactivation: restores transcriptional activity of mutant p53 | H1299 p53-A138V BP100-luciferase reporter, luminescence, 24 h | Potency, µM (series often up to 92.2 µM), for inactives: at the highest dose activity change, positive = activation, actives largely listed as activators | 0.063% of 320,000 active; also: % of control where 0% means no effect; nearly all actives have a fitted effect of over 45% in size
#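 p53-null H1299 cells stably carrying temperature-sensitive p53-A138V and a BP100-luciferase reporter were pinned with compounds (4-point, 1:5 series) and held 24 hrs at 37 deg C. Luminescence was read 10 min after detection reagent.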
# NPC1 promoter act: activators of NPC1 promoter; Huh7 NPC1 promoter luciferase reporter, 24 h; Potency, µM (titrated, usually from 9.22 µM), for inactives: at the highest dose activation, most hits filed as activators; 2.4% of 320,000 active; AID 485313; also: % of control where 0% means no effect; nearly all actives have a fitted effect of over 60% in size
#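 Readout is luciferase luminescence, reflecting NPC1 promoter activation in stably transfected Huh7 cells after 24 h compound exposure at 37 °C in reduced-serum medium with 10% FBS.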
# Rab9 promoter act: Rab9 promoter activation; Potency, µM (top dose mostly 9.22 µM), for inactives: top-dose activation, negative = inhibition, usual class: activators; AID 485297; Huh7 Rab9 promoter-luciferase reporter, luminescence, 24 h; 2.8% of 320,000 active; also: % of control where 0% means no effect; nearly all actives have a fitted effect of over 60% in size
#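 Cell-based reporter: Huh7 stable for Rab9 promoter-driven luciferase, plated in reduced-serum medium with 10% FBS at 1500 cells/well, compound-treated 24 h at 37 °C, luminescence read after 10 min reagent.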
# ELG1 genotox: inducers of genotoxicity in HEK293T ELG1-luciferase cells | HEK293T ELG1-luciferase reporter, luminescence, 16 h | Potency, µM (top dose mostly 46 µM), inactives show at the top dose activity change, positive = activation, usual class: activators | 1.3% of 330,000 active; also: % of control where 0% means no effect; nearly all actives have a fitted effect of over 60% in size
#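 ELG1-luciferase HEK293T cells, 2,000/well; compound pinned in; 16 hr, 37 °C, 5% CO2; ONE-Glo, 30 min RT; luminescence on CCD imager.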
# The depositor's hits bear a star; u = inconclusive; x = not tested or not shown; [ ] = dose if it differs, or a comment. Calls follow the shape of the dose curve; as a rule, active = well fitted curve in the direction sought with a large enough effect; inconclusive = small, poorly fitted or top-dose-only effect, or another doubt; inactive = no such curve, though single readings can be large; an effect the other way counts as inactive or inconclusive. Potency is read from the fitted curve at half-maximal effect.
SMILES,FLuc modulator,SMN2 splice up,p53 reactivation,NPC1 promoter act,Rab9 promoter act,ELG1 genotox
COc1cccc(NC(=O)CCC(=O)Nc2ccc3nc(N4CCOCC4)cc(C)c3c2)c1,6µM*,x,u,u,2.5µM*,13%
O=C(c1cnn(-c2cccc(F)c2)c1-n1cccc1)N1CCN(c2ccccc2F)CC1,-2%,x,x,x,x,x
O=C(Nc1nc(-c2ccccc2)cs1)C1CCCCN1S(=O)(=O)c1ccccc1 (centres undefined),-1%,-38%,24%,9%,1%,1%
O=C(Nc1ccccn1)c1sc2cccc(F)c2c1Cl,0.38µM*,2.5µM*,u,u,u,u
COc1ccccc1NC(=O)CCCN1C(=O)C2CC=CCC2C1=O (centres undefined),2%,x,1%,1%,1%,3%
CCOc1ccc(/C=C/C(=O)Nc2sc3c(c2C(=O)OC)C(C(=O)OC)CC3)cc1 (centres undefined),u,-3%,x,x,x,x
O=C(CCl)N1CCCC1c1ccc2c(c1)OCCO2 (centres undefined),0%,x,-18%,-18%,-13%,-26%
Cc1ccc(C(=O)N2CCc3cc(CNC(=O)CSc4ccccc4)ccc32)cc1,24µM*,x,x,x,x,x
Cc1ccc(C(=O)N/N=C2\CCCc3ccccc32)c(C)c1,6µM*,13µM*,24%,2.8µM*,u,13%
Nc1cccn2c(-c3ccc(Cl)cc3)cnc12,2.7µM*,11µM*,21%,u,3.5µM*,u
CCOc1ccc(OCCSc2nc3ccccc3o2)cc1,-18%,4%,17%,7%,-2%,10%
O=C(O)COc1cccc(NC(=O)c2ccccc2)c1,u,20%,4%,2%,-1%,-1%
O=C(CN1CCCCC1CO)c1ccc(OC(F)F)cc1 (centres undefined),1%,-12%,4%,-14%,2%,0%
COC(=O)c1ccc(C(=O)Nc2ccc(F)cc2)cc1,12µM*,x,u,2.5µM*,u,14%
Cc1csc(NS(=O)(=O)c2ccc(Cl)cc2)n1,1%,x,x,-4%,9%,-5%
Cc1nn(-c2nc3ccccc3[nH]2)c(N)c1-c1ccc(Cl)cc1,8.5µM*,u,u,u,3.5µM*,8%
Cc1ccc(CNC(=O)CCn2cc(-c3ccc(C)cc3)nc2-c2ccncc2)cc1,1%,x,8%,-4%,4%,-1%
CC(C)(C)c1ccc(S(=O)(=O)NCC(=O)Nc2ccc(-c3nc4ccccc4s3)cc2)cc1,u,11µM*,u,-2%,27%,u
N#Cc1ccc(-c2csc(NC(=O)c3cc(-c4cccs4)nc4ccccc34)n2)cc1,-2%,x,0%,-6%,-2%,-21%
CC(C)(C)NC(=O)c1ccccc1-c1nc(-c2ccccc2Cl)no1,12µM*,-8%,3%,-2%,-4%,6%
CN(C)/C=N/c1ncc(C(=O)c2ccc(-c3ccccc3)cc2)s1,21µM*,-24%,5%,-1%,-4%,-5%
N#Cc1cccc(N=c2ssnc2Cl)c1,19µM*,-18%,-2%,1%,-4%,0%
O=C(NCc1cc(C(F)(F)F)cc(C(F)(F)F)c1)C1CC(c2ccccc2C(F)(F)F)=NO1 (centres undefined),0%,x,-11%,-2%,-2%,-2%
COc1ccc(-n2nc(C(=O)NCC(=O)N3CC(C)CC(C)C3)c3ccccc3c2=O)cc1 (centres undefined),19µM*,x,6%,-1%,2%,-22%
COc1ccccc1C(=O)OCc1cc(=O)n2nc(C(C)C)sc2n1,-16%,x,x,x,x,x
SMILES,FLuc modulator,SMN2 splice up,p53 reactivation,NPC1 promoter act,Rab9 promoter act,ELG1 genotox
Cc1ncc(CSc2ccccc2N)c(CO)c1O,x,-5%[9.22 µM],x,x,x,x
COc1ccc(NC(=O)Cn2c(=O)n(CCCC(=O)NCc3ccccc3OC)c(=O)c3ccccc32)cc1Cl,-2%,6%,x,x,x,x
Cc1cc(OCc2nc3ccccc3s2)ccc1N,1.5µM*,x,u,1µM*,0.56µM*,2.9µM*
Cc1cc(C(=O)CN2C(=O)NC(CC(C)C)C2=O)c(C)n1C1CC1 (centres undefined),x,x,5%,x,x,11%
Cc1ccc(/C=C/C(=O)Nc2cccc3ncccc23)o1,u,-3%,3%,-1%,-5%,-1%
CCOC(=O)Cc1csc(NC(=O)c2ccc(C)o2)n1,-13%,-6%,15%,3%,11%,u
COc1ccc(-c2cc3ccccc3oc2=O)cc1NC(=O)c1ccc([N+](=O)[O-])o1,-9%,6%,5%,21%,3.5µM*,8%
Nc1nonc1-c1noc(N2CCCCC2)n1,19µM*,14%,18%,-2%,u,u
Cc1cccc(-c2nnc(NC(=O)c3cccs3)s2)c1,7.6µM*,u,27%,27%,20%,10%
COc1ccc(OC)c2sc(N3CCc4ccccc4C3)nc12,12µM*,3%,-2%,-1%,24%,7%
O=C(CSc1ncn[nH]1)Nc1ccccc1-c1ccccc1,-4%,-5%,-13%,-7%,0%,0%
O=C(Nc1cccc(-c2cc3ccccc3oc2=O)c1)c1ccc(Br)o1,-16%,25%,-4%,0%,-3%,-2%
CN(C)c1ccc(C(=O)Nc2cccc(S(=O)(=O)N3CCCC3)c2)cc1,1.7µM*,x,u,23%,u,1%
O=C(Nc1ccccc1)N1CC[C@@]2(CCCN(C(=O)c3csnn3)C2)C1,x,-19%,x,x,x,x
Cc1ccc(-c2noc(CSc3nnc(C)n3-c3ccc(C)cc3)n2)cc1,-11%,-2%,x,x,x,x
C#C[C@@]1(O)CC[C@@H]2[C@@H]3CCC4=CC(=O)CC[C@@H]4[C@H]3CC[C@]21C,x,2%[20.6 µM],x,x,x,x
COC(=O)c1ccc(N2CCN(C)CC2)c(NC(=O)COc2ccccc2)c1,-1%,x,-10%,1%,0%,-6%
CCC(C)NC(=O)/C=C1\Sc2ccccc2NC1=O (centres undefined),u,20%,12%,-2%,16%,6%
O=C(COc1cccc(NC(=O)c2cccs2)c1)c1ccc(F)cc1,24µM*,-32%,6%,1%,11%,-5%
O=c1oc(Nc2ccccc2Cl)nc2ccccc12,15µM*,u,7%,3.5µM*,u,21µM*
O=c1c(Cl)c(NCc2ccccc2Cl)cnn1C12CC3CC(CC(C3)C1)C2,12µM*,-51%,-4%,-4%,-4%,1%
Cc1ccc(C)n1-c1ccc(-n2cnnn2)cc1,-1%,-3%,u,-5%,3%,7%
Nc1c(-c2ccc(Cl)cc2)cnc2ncnn12,1%,-10%,4%,3%,5%,2%
